Source: PubChem
In the library only some 14% were active in any assay of this set; here they are far more common.
NS1 function inh – qHTS Assay for Inhibitors of Influenza NS1 Protein Function | AID 2326, 2010 | hit rate 0.4% among 270,000 | Potency, µM (series often up to 46.1 µM), inactives show at the top dose activity, positive = more growth; calls by dose curve; also: potency is read from the fitted curve at half-maximal effect; actives are rising curves; nearly all actives have a fitted effect of over 50% in size
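In this qHTS, NS1 from influenza A is expressed in budding yeast, where it slows growth. Cells are switched from glucose to 2% galactose medium (pH 6.0, -URA), treated with compound, and growth recovery is read at OD600.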
Cycloheximide cs – Cycloheximide Counterscreen for Small Molecule Inhibitors of Shiga Toxin; hit rate 12% among 300,000; cell reporter, cycloheximide protein synthesis inhibition counterscreen; max response, %; in the data active = max response mostly above about 13%, no sharp cut-off; inactive = mostly below about 14%; also: read at 38.3 µM for the half of the compounds with a filed dose; 0% is about no effect
Giardia FBPA inh – qHTS Assay for Inhibitors of Fructose-1,6-bisphosphate Aldolase from Giardia Lamblia; A8B2U2; purified Giardia FBPA; Potency, µM (highest dose often 59.6 µM), without a hit: at the top dose activity, negative = inhibition, usual class: inhibitors; hit rate 0.71% among 290,000; also: potency is read from the fitted curve at half-maximal effect; % is scaled to controls: 0 for no effect and ±100 for the full control effect; nearly all actives have a fitted effect of over 55% in size
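40 nM FBPA preincubated 10 min at RT with compound (up to 57.5 uM final), then substrate plus GAPDH/TPI/NAD/arsenate coupling and diaphorase/resazurin added. Fluorescence read after 20 min at RT, 525/598 nm.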
Shiga inhibitor – A qHTS for Small Molecule Inhibitors of Shiga Toxin; hit rate 9.2% among 290,000; Vero cells, Shiga toxin protein synthesis inhibition reporter; inhibition, % at 38.7 µM; AID 2315, 2010; in the data active = inhibition mostly above about 28%, no sharp cut-off; inactive = mostly below about 43%; also: 0% is about no effect
LmPK inhibitor – qHTS Assay for Inhibitors of Leishmania Mexicana Pyruvate Kinase (LmPK). Q27686. purified LmPK, Kinase-Glo ATP luminescence, 1 h. Potency, µM (titrated, usually from 57.5 µM), for inactives: at the highest dose activity change, negative = inhibition, most hits filed as inhibitors. hit rate 0.37% among 290,000. AID 1721, 2009; also: potency is read from the fitted curve at half-maximal effect; % is scaled to controls: 0 for no effect and ±100 for the full control effect
Target sequence (Q27686 whole entry, looked up): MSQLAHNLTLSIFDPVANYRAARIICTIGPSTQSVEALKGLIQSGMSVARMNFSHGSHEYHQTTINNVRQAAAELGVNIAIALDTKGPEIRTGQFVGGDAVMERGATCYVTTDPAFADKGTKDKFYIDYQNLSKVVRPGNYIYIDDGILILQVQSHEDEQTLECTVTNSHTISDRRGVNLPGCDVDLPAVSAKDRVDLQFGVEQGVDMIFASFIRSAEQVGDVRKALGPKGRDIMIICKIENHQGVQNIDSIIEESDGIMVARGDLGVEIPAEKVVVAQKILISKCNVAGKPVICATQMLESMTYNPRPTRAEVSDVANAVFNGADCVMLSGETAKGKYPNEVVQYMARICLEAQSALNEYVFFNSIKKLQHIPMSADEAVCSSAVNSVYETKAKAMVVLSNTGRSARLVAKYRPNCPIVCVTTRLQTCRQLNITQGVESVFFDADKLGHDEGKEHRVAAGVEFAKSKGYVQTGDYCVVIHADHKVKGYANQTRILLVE
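Purified LmPK (0.1 nM) converted ADP (0.1 mM) to ATP with PEP (0.5 mM) in imidazole buffer pH 7.2 with KCl and MgCl2, 1 h at room temperature. ATP was read by Kinase-Glo luminescence; data normalized to uninhibited and no-enzyme controls.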
The depositor's hits bear a star; ? = inconclusive; / = no result shown. Unless noted, calls follow the shape of the dose curve; as a rule, active = well fitted curve in the direction sought with a large enough effect; inconclusive = small, poorly fitted or top-dose-only effect, or another doubt; inactive = no such curve, though single readings can be large; an effect the other way counts as inactive or inconclusive.

SMILES	NS1 function inh	Cycloheximide cs	Giardia FBPA inh	Shiga inhibitor	LmPK inhibitor
COc1ccc(S(=O)(=O)N2CCOCC2)cc1C(=O)N1CCCCC1	14%	-1	/	-4	0%
Cc1cnc(C(=O)Nc2nnc(C3CC3)s2)cn1	-4%	32*	?	23	1%
Cc1occc1C(=O)Nc1cccc(Cl)c1Cl	-12%	24*	3%	48	0%
COc1cccc2c(=O)c(SC(F)(F)C(F)C(F)(F)F)c(C)[nH]c12 (stereo unspecified)	0%	33	-1%	52*	-2%
N/C(=N\OC(=O)c1cccc(Br)c1)c1ccccn1	-62%	66*	/	36*	?
CCOC(=O)c1c(C)[nH]c(C=Nc2ccc(OC)cc2)c1O	12%	20*	-27%	84*	-3%
Cc1ccc(C)c(C(=O)O/N=C(\N)c2ccc(Br)cc2)c1	-67%	21	0%	31	1%
CCCC(=O)Nc1ccc(Cl)c(NC(=O)CC)c1	-7%	-3	-2%	30	-1%
CCN1CCN(CCCNC(=O)CNC(=O)c2nn(-c3ccc(OC)cc3OC)c(=O)c3ccccc23)CC1	11%	-3	3%	5	5%
Cc1ccc(C(=O)Nc2ccc3c(c2)OCCO3)c(Cl)c1	-17%	-2	-4%	4	-18%
O=C(O)c1ccc(N/N=C/c2ccc(OC(=O)c3cccc(Cl)c3)cc2)cc1	-2%	37*	-15%	75*	4%
Cc1cccc(/C=N/NC(=O)Cc2cccs2)c1	-3%	33*	-3%	72*	-11%
Brc1ccc2nc(CSc3ncn[nH]3)cn2c1	1%	16*	-1%	84*	0%
Cc1ccc(S(=O)(=O)N(Cc2ccc(Cl)cc2)c2ccccc2C(=O)NCc2ccco2)cc1	16%	33*	0%	44*	5%
O=C(Nc1ccc2oc(-c3ccccc3)nc2c1)c1ccccc1F	6%	20*	-2%	59*	7%
CC(C)(S)[C@@H](N)C(=O)O	-8%	-2	13µM*	-3	-6%
Oc1c(C=NCc2ccncc2)sc2ccccc12	-7%	47*	-5%	84*	-8%
CCNc1c(NC(=O)C2CCC(C)CC2)c(=O)oc2ccccc12 (stereo unspecified)	-8%	-1	0%	-8	-2%
CC(=O)c1ccc(OCc2cc(C(=O)N(C)CCN3CCOCC3)no2)cc1	-7%	16	/	25	8%
Cc1ccc(-n2cc(CNCCn3nc(C)cc3C)c(-c3ccc(F)cc3)n2)cc1	4%	-1	-6%	34	0%
CCOC(=O)c1ccc(-c2ccc(/C=N/NC(=O)CN(c3ccccc3Cl)S(C)(=O)=O)o2)cc1	-31%	14*	-2%	5	0%
CNC(=O)CSc1nc(SC)ns1	/	-2	0%	-5	-13%
COc1ccc(CNC(=O)c2ccc(C)o2)cc1	-4%	13*	2%	19	4%
O=C(NCc1cccs1)c1cc2ccccc2o1	-14%	21	1%	45	0%
COc1ccc(C(=O)NN/C(=N/S(=O)(=O)c2ccc(C)cc2)c2ccccc2)cc1	-32%	52*	2%	59*	?
SMILES	NS1 function inh	Cycloheximide cs	Giardia FBPA inh	Shiga inhibitor	LmPK inhibitor
CN(C)c1ncc2nc(CCc3ccccc3)c(=O)n(-c3ccccc3)c2n1	/	/	-2%	/	/
S=C(Nc1ccc(Nc2ccccc2)cc1)Nc1ccccn1	-1%	37*	-3%	100*	3%
COc1ccc(C)cc1Nc1n[n+](-c2ccccc2)c(-c2ccc(SC)cc2)s1	4%	42*	?	52*	-15%
COc1ccc2c(c1)CCC1C2=NN(/C(C)=C\C(C)=O)C1c1ccc(F)cc1 (stereo unspecified)	-11%	62*	?	60*	-1%
COC(=O)c1sc(NC(=O)/C=C/c2ccccc2Cl)nc1C	/	13	3%	43	1%
Cc1coc(NC(=O)CSc2nc(-c3ccncc3)cc(C(F)(F)F)c2C#N)n1	-7%	-2	5%	-7	1%
Cc1ccc(N2CCN(/N=C/c3cccnc3)CC2)cc1	0%	8	6%	7	-3%
Cc1ccc(CNc2ncnc3c2cnn3-c2ccccc2)cc1	16%	1	3%	-5	-4%
OCc1nc2ccccc2n1CCCOc1ccc(Br)cc1	-60%	21*	22%	40*	7%
Cc1cccc(-c2nc(CN3CCN(C(=O)C4CCCO4)CC3)cs2)c1 (stereo unspecified)	-1%	7.6*	-6%	7	0%
C/C(=C\c1ccccc1)C(=O)NCc1ccco1	/	36*	2%	66*	2%
Cc1oc(-c2ccccc2Cl)nc1CS(=O)CC(=O)N1CCN(c2ccccc2)CC1 (stereo unspecified)	-10%	1	/	-2	3%
COc1ccc(CCC(=O)NNC(=O)c2cc(Cl)ccc2OC)cc1	-2%	-2	2%	-11	-1%
CCc1ccc(NC(=O)C2CCCN2c2nn3c(=O)cc(C)nc3s2)cc1 (stereo unspecified)	23%	-2	-6%	-5	-5%
COc1ccc(CCc2nnc(CCC(=O)N(C)Cc3ccnc4ccccc34)o2)cc1	-3%	30*	4%	23*	12%
CC(=O)Nc1cc(-c2nc3ccccc3o2)ccc1Cl	-4%	11	13%	47	10%
COCC(C)NC(=O)CSc1nc2ccccc2c(=O)n1CCc1ccc(S(N)(=O)=O)cc1 (stereo unspecified)	0%	-2	/	1	-1%
Cc1cc(-c2nnc(CCC(=O)NCc3cc(F)cc(C(F)(F)F)c3)o2)no1	11%	25*	/	32	-4%
CC=C1COC(C(=O)NCCOCCO)(C(F)(F)F)C=C1C=C(C)C (stereo unspecified)	/	-1	6%	39	/
Cc1ccccc1CC(=O)Nc1ccc2c(c1)CCC2	-8%	13	1%	9	-1%
O=C(O)c1ccc(NS(=O)(=O)c2ccsc2C(=O)O)cc1	/	/	16%	/	/
O=C(c1cc2sccc2n1Cc1ccccc1)N1CCCc2ccccc21	15%	41*	-12%	135*	0%
CN(C)C(=O)Oc1ccc(-c2cn3cc(C(F)(F)F)ccc3n2)cc1	9%	20	-7%	41*	-7%
CN(C)c1ccnc(Oc2ccccc2)c1C#N	2%	12	2%	19	1%
O=[N+]([O-])c1cc(-c2cnc3ccccc3n2)ccc1Cl	-3%	14	5%	17	4%
Cc1ccsc1C(=O)NCCc1nnc2ccccn12	-5%	31*	3%	72*	0%
Cc1ccc(-c2c(=O)n(OCc3ccccn3)c3ccccc3[n+]2[O-])cc1	7%	9	-3%	-11	-2%
